The supplement of paper PMC9446081
Out of some 39,000 compounds screened, about 220 (0.56%) showed activity. The sample as a whole holds a higher share of actives than the screen did. Values without a mark were called inactive.

Each compound was assayed on Escherichia coli K-12 BW25113 (assay: relative growth (OD600 normalised to plate interquartile mean) (fraction); higher = less growth inhibition, active = 0.2 or less). Conditions: 50 µM; LB; incubation time: overnight (16-24 h).
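Note: Wild-type cells incubated without shaking, value is the mean of two biological replicates.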

Compared with `C[C@@H]1CN([C@H](C)CO)C(=O)CCCn2cc(nn2)CO[C@H]1CN(C)C(=O)C1CC1`, `C[C@@H]1CN([C@H](C)CO)C(=O)CCCn2nncc2CO[C@H]1CN(C)S(=O)(=O)c1ccc(-c2ccccc2)cc1` is lower in relative growth: 1.02 for the first, 0.979 for the second.

Going from `Cn1nc(-c2ccccn2)nc2c(=O)n(C)c(=O)nc1-2` to `COC[C@H]1CN(C(=O)c2cccc(OC)c2)N1`, the relative growth rises from 0.933 to 1.01.

Compared with `C[C@@H]1CCCCO[C@H](CN(C)Cc2ccccc2)[C@H](C)CN([C@@H](C)CO)C(=O)c2cc(NS(=O)(=O)c3cccs3)ccc2O1`, `COc1ccc(CN(C)C[C@@H]2OCCCC[C@H](C)Oc3ccc(NS(=O)(=O)c4ccc(OC)cc4)cc3C(=O)N([C@H](C)CO)C[C@H]2C)cc1` is higher in relative growth: 0.975 for the first, 0.994 for the second.

Going from `C[C@@H]1CN([C@H](C)CO)S(=O)(=O)c2ccc(-c3cccc(C#N)c3)cc2O[C@@H]1CN(C)C(=O)c1ccncc1` to `Cc1ccc(S(=O)(=O)N(C)C[C@H]2Oc3c(NC(=O)c4ccncc4)cccc3C(=O)N([C@@H](C)CO)C[C@H]2C)cc1`, the relative growth rises from 1 to 1.01.

`C[C@@H]1CN([C@H](C)CO)C(=O)Cc2cc(NS(=O)(=O)c3cccs3)ccc2O[C@@H]1CN(C)Cc1ccc(Cl)c(Cl)c1` and `C[C@H](CO)N1C[C@H](C)[C@@H](CN(C)Cc2ccc3c(c2)OCO3)Oc2ccc(NC(=O)c3ccncc3)cc2CC1=O` are the same in relative growth: 1.01 for the first, 1.01 for the second.

Compared with `O=C(C[C@@H]1CC[C@H](NC(=O)c2cnccn2)[C@@H](CO)O1)NCc1ccccc1F`, `O=C(C[C@@H]1C=C[C@H](NC(=O)c2cnccn2)[C@H](CO)O1)NCc1ccccc1F` is higher in relative growth: 0.993 for the first, 1.03 for the second.

Compared with `Cc1noc(C)c1S(=O)(=O)Nc1ccc2c(c1)CC(=O)N([C@@H](C)CO)C[C@@H](C)[C@H](CN(C)S(C)(=O)=O)O2`, `Cc1noc(C)c1S(=O)(=O)N(C)C[C@@H]1Oc2ccc(NC(=O)Cc3cn(C)c4ccccc34)cc2CC(=O)N([C@H](C)CO)C[C@@H]1C` is higher in relative growth: 0.975 for the first, 1.01 for the second.

Compared with `COc1ccc(NC(=O)Nc2ccc3c(c2)C(=O)N([C@@H](C)CO)C[C@H](C)[C@H](CN(C)S(C)(=O)=O)O3)cc1`, `C[C@@H]1CN([C@H](C)CO)C(=O)c2cc(NC(=O)C3CC3)ccc2O[C@@H]1CN(C)S(=O)(=O)c1ccccc1` is lower in relative growth: 0.991 for the first, 0.987 for the second.

First: C[C@@H]1CN([C@@H](C)CO)C(=O)c2cc(NC(=O)Nc3ccc4c(c3)OCO4)ccc2O[C@@H](C)CCCCO[C@@H]1CN(C)C(=O)NC1CCCCC1
Second: CCCN(C)C[C@@H]1OCCCC[C@@H](C)Oc2ccc(NC(=O)Nc3ccc4c(c3)OCO4)cc2C(=O)N([C@H](C)CO)C[C@H]1C
The relative growth of the first is higher: 1.04 for the first, 1.03 for the second.

First: O=c1c(O[C@@H]2O[C@H](CO)[C@@H](O)[C@H](O)[C@H]2O)c(-c2ccc(O)c(O)c2)oc2cc(O)cc(O)c12
Second: CN[C@@H]1[C@H](O[C@H]2[C@H](O[C@H]3[C@H](O)[C@@H](O)[C@H](NC(=N)N)[C@@H](O)[C@@H]3NC(=N)N)O[C@@H](C)[C@]2(O)C=O)O[C@@H](CO)[C@H](O)[C@H]1O
The relative growth of the first is higher: 1.04 for the first, 0.888 for the second.

Going from `CC(C)NC(=O)Nc1cccc2c1O[C@H](CN(C)Cc1ccc(-c3ccccc3)cc1)[C@@H](C)CN([C@@H](C)CO)C2=O` to `Cc1ccc(S(=O)(=O)N(C)C[C@H]2Oc3c(NC(=O)NC(C)C)cccc3C(=O)N([C@@H](C)CO)C[C@H]2C)cc1`, the relative growth falls from 0.997 to 0.992.

Going from `C[C@H]1CCCCO[C@H](CN(C)Cc2ccncc2)[C@@H](C)CN([C@@H](C)CO)C(=O)c2cc(NC(=O)C3CCCCC3)ccc2O1` to `C[C@@H]1CN([C@H](C)CO)C(=O)c2cc(NC(=O)NC3CCCCC3)ccc2O[C@@H](C)CCCCO[C@@H]1CN(C)Cc1ccncc1`, the relative growth rises from 0.956 to 0.996.

Going from `COc1ccc(S(=O)(=O)Nc2cccc3c2O[C@@H](CN(C)C(=O)NC(C)C)[C@H](C)CN([C@H](C)CO)C3=O)cc1` to `Cc1ccc(S(=O)(=O)N(C)C[C@@H]2Oc3c(NC(=O)Nc4cccc5ccccc45)cccc3C(=O)N([C@H](C)CO)C[C@@H]2C)cc1`, the relative growth rises from 0.978 to 1.

First: CN[C@H]1[C@@H](O[C@H]2[C@@H](O[C@H]3[C@@H](O)[C@@H](O)[C@@H](NC(=N)N)[C@@H](O)[C@@H]3NC(=N)N)O[C@@H](C)[C@@]2(O)C=O)O[C@@H](CO)[C@@H](O)[C@@H]1O.CN[C@H]1[C@@H](O[C@H]2[C@@H](O[C@H]3[C@@H](O)[C@@H](O)[C@@H](NC(=N)N)[C@@H](O)[C@@H]3NC(=N)N)O[C@@H](C)[C@@]2(O)C=O)O[C@@H](CO)[C@@H](O)[C@@H]1O.O=S(=O)(O)O.O=S(=O)(O)O.O=S(=O)(O)O
Second: CNC1C(OC2C(OC3C(O)C(O)C(NC(=N)N)C(O)C3NC(=N)N)OC(C)C2(O)C=O)OC(CO)C(O)C1O.O=S(=O)(O)O (stereo not drawn) [STREPTOMYCIN SULFATE [5mM; 10% aq DMSO + 5mM ethanolamine]]
The relative growth of the first is lower: 0.372 for the first, 1.11 for the second.

Compared with `CN[C@@H]1[C@H](O[C@H]2[C@H](O[C@@H]3[C@@H](O)[C@H](O)[C@@H](NC(=N)N)[C@H](O)[C@H]3NC(=N)N)O[C@@H](C)[C@]2(O)C=O)O[C@@H](CO)[C@H](O)[C@H]1O`, `O=c1[nH]c(=O)n([C@H]2C[C@H](O)[C@@H](CO)O2)cc1CO` is higher in relative growth: 0.972 for the first, 1.04 for the second.

First: C[C@H]1CN([C@@H](C)CO)C(=O)c2cc(NC(=O)C3CC3)ccc2O[C@@H]1CN(C)S(=O)(=O)c1cn(C)cn1
Second: Cc1noc(C)c1S(=O)(=O)N(C)C[C@H]1Oc2c(NC(=O)C3CCCCC3)cccc2C(=O)N([C@@H](C)CO)C[C@H]1C
The relative growth of the first is lower: 0.941 for the first, 1.01 for the second.

First: C[C@@H]1CCCCO[C@H](CN(C)Cc2ccc(C(F)(F)F)cc2)[C@H](C)CN([C@@H](C)CO)C(=O)c2cc(NS(=O)(=O)c3ccc(Cl)cc3)ccc2O1
Second: C[C@H]1CCCCO[C@@H](CN(C)S(=O)(=O)c2ccc(Cl)cc2)[C@@H](C)CN([C@@H](C)CO)C(=O)c2cc(NC(=O)NC3CCCCC3)ccc2O1
The relative growth of the first is higher: 1.03 for the first, 1 for the second.

Going from `OC[C@@H]1CN(CCN2CCOCC2)C[C@H](n2cnc3c(NC4CCC4)ncnc32)O1` to `Cc1cn([C@@H]2C[C@H](O)[C@@H](CO)O2)c(=O)[nH]c1=O`, the relative growth rises from 0.936 to 0.988.

Compared with `CC(=O)OCC1=C(C(=O)O)N2C(=O)[C@@H](NC(=O)CSc3ccncc3)[C@H]2SC1`, `Cc1nnc(SCC2=C(C(=O)O)N3C(=O)[C@@H](N)[C@H]3SC2)s1` is lower in relative growth: 1.05 for the first, 1 for the second.

Going from `C[C@@H]1CN([C@H](C)CO)C(=O)Cc2cc(NC(=O)CCCN(C)C)ccc2O[C@@H]1CN(C)S(=O)(=O)c1ccc(Cl)cc1` to `COc1ccc(S(=O)(=O)N(C)C[C@@H]2Oc3ncc(C#Cc4ccc(OC)c(OC)c4)cc3C(=O)N([C@H](C)CO)C[C@@H]2C)cc1`, the relative growth falls from 0.973 to 0.91.

Compared with `O=c1[nH]c(=O)n(C2CC(O)C(CO)O2)cc1I` (stereo not drawn), `O=c1[nH]c(=O)n([C@H]2C[C@H](O)[C@@H](CO)O2)cc1Br` is lower in relative growth: 1.06 for the first, 0.944 for the second.

Going from `Cc1cn([C@@H]2C[C@@H](O)[C@H](CO)O2)c(=O)[nH]c1=O` to `Cc1cn([C@H]2C[C@H](O)[C@@H](CO)O2)c(=O)[nH]c1=O`, the relative growth rises from 0.991 to 1.03.

With `COc1nc(C)nc(Cl)c1NC1=NCCN1` the relative growth was 1.03.

`Cn1cc(-c2[nH]c3cc(NC(=O)[C@H](N)C4CCCCC4)cc4c3c2C=NNC4=O)cn1` was tested, and the relative growth was 0.161 (active).
For `CN[C@@H]1[C@H](O)[C@H](NC)[C@H]2O[C@@]3(O)C(=O)C[C@@H](C)O[C@H]3O[C@@H]2[C@H]1O`, the relative growth was 0.0458 (active).
For `CNC1C(O)C(NC)C2OC3(O)C(=O)CC(C)OC3OC2C1O.Cl.Cl` (stereo not drawn), the relative growth was 0.048 (active).
For `CNC1C(OC2C(OC3C(O)C(O)C(NC(=N)N)C(O)C3NC(=N)N)OC(C)C2(O)CO)OC(CO)C(O)C1O.O=S(=O)(O)O` (stereo not drawn), the relative growth was 0.0643 (active).
For `CN[C@@H]1[C@H](O[C@H]2[C@H](O[C@@H]3[C@@H](O)[C@H](O)[C@@H](NC(=N)N)[C@H](O)[C@H]3NC(=N)N)O[C@@H](C)[C@]2(O)CO)O[C@@H](CO)[C@H](O)[C@H]1O.CN[C@@H]1[C@H](O[C@H]2[C@H](O[C@@H]3[C@@H](O)[C@H](O)[C@@H](NC(=N)N)[C@H](O)[C@H]3NC(=N)N)O[C@@H](C)[C@]2(O)CO)O[C@@H](CO)[C@H](O)[C@H]1O`, the relative growth was 0.11 (active).
`O=C(Cn1cnnn1)NC1C(=O)N2C(C(=O)O)=C(CSc3nncs3)CSC12` (stereo not drawn) was tested, and the relative growth was 0.0457 (active).
In the case of `Cc1nnc(SCC2=C(C(=O)[O-])N3C(=O)C(NC(=O)Cn4cnnn4)C3SC2)s1.[Na+]` (stereo not drawn), the relative growth is reported as 0.0433 (active).
In the case of `Cc1nnc(SCC2=C(C(=O)O)N3C(=O)[C@@H](NC(=O)Cn4cnnn4)[C@H]3SC2)s1`, the relative growth is reported as 0.0386 (active).
`O=c1[nH]c(=O)n([C@H]2C[C@H](O)[C@@H](CO)O2)cc1F` was tested, and the relative growth was 0.0339 (active).
`O=c1[nH]c(=O)n(C2CC(O)C(CO)O2)cc1F` (stereo not drawn) was tested, and the relative growth was 0.0526 (active).
In the case of `O=c1[nH]c(=O)n([C@@H]2C[C@@H](O)[C@@H](CO)O2)cc1F`, the relative growth is reported as 0.0303 (active).
`CC1CN(c2c(F)c(F)c3c(=O)c(C(=O)O)cn(C4CC4)c3c2F)CC(C)N1` (stereo not drawn) was tested, and the relative growth was 0.0486 (active).
`CC1CN(c2c(F)c(N)c3c(=O)c(C(=O)O)cn(C4CC4)c3c2F)CC(C)N1` (stereo not drawn) was tested, and the relative growth was 0.0495 (active).
